# A selection: hits, their analogues and other compounds. The true share with any hit is near 7.4%.
# SMN2 splice enh: increases expression of the SMN2 splice variant; HEK293 SMN2-luciferase splicing reporter, luminescence, 30-36 h; Potency, µM (doses to about 46.1 µM), hits mostly activators; actives 2.8% (n = 210,000); AID 1458; note: nearly all actives have a fitted effect of over 55% in size
#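 HEK293 cells carry an SMN2 […]–luciferase reporter in which exon 7 inclusion puts luciferase in frame. Cells were plated 10-12 h before compound addition, then incubated 30-36 h at 37C. ONE-Glo luminescence was read; sodium butyrate at 4.5 mM final served as control.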
# Rab9 prom act: Rab9 promoter activation; Huh7 Rab9 promoter-luciferase reporter, luminescence, 24 h; Potency, µM (titrated, usually from 9.22 µM), usual class: activators; actives 2.8% (n = 320,000); note: nearly all actives have a fitted effect of over 60% in size
#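 Huh7 cells stably carrying a Rab9 promoter-luciferase reporter, 1500 cells per well in OP-MEM I with 10% FBS, treated with compound 24 hours at 37C. Luciferase activity read by luminescence after 10 minutes with Amplite reagent.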
# ELG1 genotox: induces genotoxicity in HEK293T cells with luciferase-tagged ELG1. HEK293T ELG1-luciferase reporter, luminescence, 16 h. Potency, µM (titrated, usually from 46 µM), actives largely listed as activators. actives 1.3% (n = 330,000). AID 504466; note: nearly all actives have a fitted effect of over 60% in size
#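 16 hr compound incubation (37 °C, 5% CO2) of HEK293T cells carrying luciferase-tagged ELG1; luciferase then measured by ONE-Glo luminescence after 30 min at RT.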
# FLuc counter: counter-screen for miR-21 project: firefly luciferase inhibitors or activators; P08659; purified FLuc, Km substrates, luminescence inhibition; Potency, µM (doses to about 57.5 µM), most hits filed as inhibitors; actives 6.9% (n = 360,000); AID 588342; note: nearly all actives have a fitted effect of over 55% in size
# Target sequence (P08659 whole entry, looked up): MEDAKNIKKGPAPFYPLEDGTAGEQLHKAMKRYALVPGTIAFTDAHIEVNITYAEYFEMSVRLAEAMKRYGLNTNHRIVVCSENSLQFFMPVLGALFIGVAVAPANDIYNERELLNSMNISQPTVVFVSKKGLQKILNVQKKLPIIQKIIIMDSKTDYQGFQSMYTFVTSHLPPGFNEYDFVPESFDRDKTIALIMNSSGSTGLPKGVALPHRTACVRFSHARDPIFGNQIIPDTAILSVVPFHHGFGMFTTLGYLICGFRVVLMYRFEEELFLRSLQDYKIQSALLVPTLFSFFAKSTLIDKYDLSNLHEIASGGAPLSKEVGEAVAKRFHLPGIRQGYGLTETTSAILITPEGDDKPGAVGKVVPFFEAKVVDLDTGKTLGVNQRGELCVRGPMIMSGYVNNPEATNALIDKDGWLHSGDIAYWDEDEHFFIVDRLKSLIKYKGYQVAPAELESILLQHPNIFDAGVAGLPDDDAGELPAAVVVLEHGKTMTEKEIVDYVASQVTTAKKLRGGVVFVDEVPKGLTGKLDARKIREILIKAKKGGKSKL
#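 Biochemical qHTS of compounds, final roughly 60 µM downward over six points, against 10 nM purified firefly luciferase using Km concentrations of substrates (10 uM D-luciferin, 10 uM ATP) in Tris acetate pH 7.5 buffer; luminescence output.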
# KinaseGlo FLuc: blocks Kinase-Glo luciferase, a counter-screen artifact; actives 0.28% (n = 200,000); Kinase-Glo luciferase, ATP luminescence, 8 min; Potency, µM (doses to about 38.3 µM), hits mostly inhibitors; Q27757; note: nearly all actives have a fitted effect of over 60% in size
#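 Light output from Kinase-Glo luciferase with luciferin and 10 uM ATP in 50 mM imidazole pH 7.2, KCl, MgCl2, Tween 20, BSA; compound pin-delivered, 8-min ambient incubation, then luminescence read.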
# NPC1 promoter act: activators of NPC1 promoter | Potency, µM (doses to about 9.22 µM), most hits filed as activators | AID 485313 | actives 2.4% (n = 320,000) | Huh7 NPC1 promoter luciferase reporter, 24 h; note: nearly all actives have a fitted effect of over 60% in size
#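 Quantitative HTS used a cell-based reporter: Huh7 cells stably bearing the NPC1 promoter upstream of luciferase were treated with compounds for 24 h, and promoter activation was read as luminescence.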
# A number is an active result; . = inactive; ? = inconclusive; / = not tested or not shown; ! = a repeat was not active; [ ] = another dose, or the depositor's remark. Calls come from the whole dose curve; as a rule, active = well fitted curve in the direction sought with a large enough effect; inconclusive = small, poorly fitted or top-dose-only effect, or another doubt; inactive = no such curve, though single readings can be large; an effect the other way counts as inactive or inconclusive.
SMILES,SMN2 splice enh,Rab9 prom act,ELG1 genotox,FLuc counter,KinaseGlo FLuc,NPC1 promoter act
CCOC(=O)c1ccc(NC(=O)c2csc3c2CCCC3)cc1,.,/,/,?,/,/
Cc1cc(SCC(=O)NCc2ccc(Cl)cc2)nc(=O)[nH]1,/,/,/,.,/,/
CCn1c(NC(=O)c2ccccc2)nc2ccccc21,/,?,.,17µM,/,.
O=C(Nc1ccc(NC(=O)c2cccs2)cc1)c1ccc(Br)cc1,.,/,/,.,/,/
CN(C)S(=O)(=O)c1cccc(C(=O)Nc2cc3c(cc2C(=O)O)OCCCO3)c1,/,.,.,6µM,/,.
Cc1cc(C(=O)COC(=O)c2n[nH]c(=O)c3ccccc23)c(C)n1C(C)C,/,?,?,1.7µM,/,.
COc1ccccc1-c1nn2c(-c3ccccc3Cl)nnc2s1,.,.,.,.,.,.
Cc1ccc2c(c1)c1c(c(=O)n(-c3ccccc3C)c(=O)n1CC(=O)NCCC1=CCCCC1)n2C,/,/,/,.,/,/
COc1ccc(Cc2nc(-c3ccc(-n4cccc4)cc3)no2)cc1,.,.,.,.,.,.
CCCCc1ccc(-c2ccc(Br)cc2O)nc1,?,0.794µM,1.3µM,0.849µM,.,1.41µM
Cc1ccc(-c2nc3ncccc3o2)cc1NC(=O)c1ccc(-c2cccc(Cl)c2C)o1,.,/,/,.,/,/
CC(C)COc1ccc(C(=O)Nc2ccc(NC(=O)c3ccco3)c(Cl)c2)cc1,.,.,?,.,.,.
Cc1nc2nc[nH]n2c(=O)c1CCOC(=O)c1c(F)cccc1F,.,.,.,?,.,.
COc1ccc(C(=O)NNC(=O)c2ccccn2)cc1,2.5µM,0.32µM,0.15µM,0.085µM,0.63µM,0.32µM
Nc1nc2nccc(-c3ccc(Cl)cc3)n2n1,.,?,?,12µM,.,?
O=C(NCc1ccc(Cl)cc1)C(=O)Nc1ccc(Br)cc1,.,/,/,.,/,/
COc1ccc(C(=O)NCC(=O)N/N=C/C(C)=C/c2ccccc2)cc1OC,.,.,.,16.9µM,.,.
O=C(Nc1nc2ccccc2s1)c1ccc(Cl)s1,6.3µM,?,1.2µM,1.9µM,.,1µM
Cc1ccc(-c2nnc(NC(=O)C3=COCCO3)o2)c(C)c1,/,.,.,15µM,/,.
COc1ccccc1C(=O)Nc1cc2c(cc1C(=O)O)OCCCO2,/,.,.,.,/,.
Cc1ccccc1OCCCn1c(CO)nc2ccccc21,.,.,.,15µM,.,.
COC(=O)Cc1ccc(OCc2ccc(Cl)nc2)cc1,/,?,?,15µM,/,2.5µM
O=C(Nc1ccccc1)Nc1nccs1,?,.,.,24µM,.,.
Cn1c(=S)n(/N=C/c2ccc3c(c2)OCO3)c2ccccc21,.,.,.,?,.,.
CSc1ncccc1C(=O)OCC(=O)c1ccc(Br)s1,.,.,.,12µM,.,.
SMILES,SMN2 splice enh,Rab9 prom act,ELG1 genotox,FLuc counter,KinaseGlo FLuc,NPC1 promoter act
COc1cccc(C(=O)NCC(=O)OCc2ccc(F)cc2Cl)c1,.,.,.,17µM,.,.
Cc1cccc(CCNC(=O)c2ccc3c(c2)nc2n3CCCCC2)c1,/,/,/,4.78µM,/,/
Nc1nc(CSC(=S)N2CCN(c3ccccc3)CC2)nc(Nc2ccc(F)cc2)n1,/,.,.,.,.,.
CCCCN1C=CC(=C2C(=O)c3ccccc3C2=O)C=C1,.,0.032µM,?,0.13µM,1.1µM,?
CCOc1cc(NC(=S)NCC2CCCO2)c(OCC)cc1NC(=O)c1ccc(C)cc1 (configuration not stated),.,.,.,.,.,.
COc1ccc(/C=C/C(=O)NC2=NCCS2)cc1OC,?,4µM,?,.,.,2.8µM
C/C(N)=C(/C#N)C(=O)CSc1ccccc1F,?,3.5µM,?,?,.,?
Cc1ccc(OCc2ccc(Br)cc2)c([N+](=O)[O-])n1,10µM,1µM,7.3µM,5.36µM,.,2.24µM
COc1cccc(-n2c(SCC(=O)Nc3cccc(Cl)c3)nc3c(oc4ccccc43)c2=O)c1,.,/,/,.,/,/
O=C(O)c1ccccc1NS(=O)(=O)c1cccc(-n2sc3ccccc3c2=O)c1,/,.,.,11µM,/,.
Cc1ccc(NC(=O)c2noc3c2CCC3)cc1C,2.8µM,0.63µM,?,2.4µM,.,3.2µM
Cc1cc(-c2nnc(-c3cc4ccccc4oc3=O)o2)c(C)n1-c1ccccc1,.,.,?,6.7µM,.,.
Cc1cccc(-c2[nH]c(C(C)(C)C)nc2-c2ccc3nccnc3c2)n1,/,.,/,/,/,.
CCOc1cccc(C(=O)Nc2ccc3[nH]ncc3c2)c1,/,2µM,?,5.4µM,/,2.8µM
O=C(c1ccccc1)[C@@H]1O[C@H]1c1ccc(-c2ccccc2)cc1,/,/,/,/,.,/
COc1ccc2c(c1)c(=O)oc1cc(OCC(=O)NCC3CCC(C(=O)O)CC3)ccc12 (configuration not stated),/,.,.,10.7µM,/,.
COc1ccc(OC)c2sc(N3CCN(C(=O)c4ccc5c(c4)CCCC5)CC3)nc12,/,/,/,.,/,/
Cc1sc(N/N=C/c2cccs2)nc1-c1ccccc1,.,?,?,10.7µM,.,.
CCOC(=O)CC(=O)c1[nH]c(C)c(C(=O)OCC)c1C,.,.,.,?,.,.
CCOC(=O)c1c(S(=O)(=O)N2CCC(C(=O)N3CCN(c4cccc(C)c4C)CC3)CC2)c(C)n(C)c1C,/,/,/,.,/,/
CCCCc1c(C)c2ccc(OCC(C)=O)cc2oc1=O,16µM,2.8µM,5.2µM,19µM,.,3.2µM
COc1ccc(-c2nn(-c3ccccc3)cc2/C=N/Nc2ccccn2)cc1,.,.,?,.,.,.
c1ccc(OCc2nc3ccccc3s2)cc1,13µM,2.8µM,?,3.4µM,.,2.5µM
BrC(=C\c1ccccc1)/C=N/Nc1nc2ccccc2[nH]1,.,.,.,2.7µM,.,.
Oc1ccc(/C(Cc2ccc3ccccc3n2)=N\Nc2ccccc2)c(O)c1,/,?,?,?,/,.
SMILES,SMN2 splice enh,Rab9 prom act,ELG1 genotox,FLuc counter,KinaseGlo FLuc,NPC1 promoter act
CC(C)[C@H](NC(=O)CNC(=O)OC(C)(C)C)C(=O)N[C@H](C=O)C(C)C,.,/,/,/,/,/
CCOc1ccc(/C=N/NS(=O)(=O)c2ccc(C)cc2)cc1OC,/,.,.,.,/,.
Cc1ccc(OCCCCn2c(CO)nc3ccccc32)cc1,.,.,.,.,.,.
CSc1ncccc1C(=O)OCC(=O)c1cccs1,.,.,.,19µM,.,.
Cc1nn(C)c2c1c(-c1ccccc1)cc(=O)n2Cc1ccccc1Cl,/,/,/,.,/,/
Cc1ccc(O)c(NC(=O)c2noc3c2CCc2ccccc2-3)c1,.,?,23.1µM,.,.,?
CC(=O)Nc1ccc(NC(=O)c2oc3cc(C)c(C)cc3c2C)cc1,.,.,?,.,.,.
CCOc1ccc(C(=O)N2CCc3ccccc32)cc1,/,0.89µM,?,15µM,/,3.5µM

# Compound activity as filed in PubChem BioAssay.
